# Among all 420,000 compounds or so, about 64,000 (15%) were called active. Another 27% or so got no clear call; they are omitted. Calls follow the shape of the dose curve; as a rule, active = well fitted inhibition curve with a large enough effect; inconclusive = small, poorly fitted or top-dose-only effect; inactive = flat fitted curve, though single readings scatter. The list is a sample of the results. Where a call stands in place of a potency, no number is given.
# Experiment: qHTS for Inhibitors of human tyrosyl-DNA phosphodiesterase 1 (TDP1): qHTS in cells in absence of CPT; also: nearly all actives have a fitted effect of over 55% in size
# Settings: DT40 Tdp1-/- hTDP1 cells, no CPT, ATP luminescence, 48 h; activity change, negative = growth inhibition: at 46.2 µM (top of the series)
# Source text: Human tyrosyl-DNA phosphodiesterase 1 (TDP1) is a novel repair gene, and we propose to use it as a new target for anticancer drug development. TDP1 is not an essential protein, but under treatment with topoisomerase I poison (camptothecin: CPT), TDP1 works as a critical factor for cell survival. To directly identify novel TDP1 inhibitors active in a cellular environment, we have knocked-out the Tdp1 gene in chicken DT40 cells (Tdp1-/-) and generated a complemented counterpart cells that contains a stable transfection of the human TDP1 gene (Tdp1-/-;hTDP1 cells). For the primary screen, Tdp1-/-;hTDP1 cells will be exposed to small molecules in the presence or absence of CPT, and their growth kinetics will be evaluated after 48 hours by measuring ATP activity. […] The hit compounds will then be evaluated in the presence or absence of CPT using Tdp1-/- cells. […] In tertiary assays, biochemical gel-based assays will be used to assess whether the hit compounds specifically target TDP1.
# To this end, we have screened this cell line against the MLSMR in two primary screens. In one screen we add CPT and in the other we screen in the absence of CPT; this AID represents the screen where CPT was absent.
# NIH Chemical Genomics Center [NCGC]
# NIH Molecular Libraries Probe Centers Network [MLPCN]
# Assay Submitter (PI): Yves Pommier, NCI
# DT40-hTDP1 cells without 20 nM Camptothecin (add 20 microL of DMSO in 1 L of cell culture medium) were dispensed at 400 cells/5microL/well in tissue culture treated 1536-well white wall/solid bottom assay plates (Greiner Bio-One North America, NC, U.S.A.) using a Multidrop Combi 8 channel dispenser (Thermo Fisher, Waltham, MA, USA). 23 nL compounds and controls were transferred using the pin tool (Kalypsys, San Diego, CA, USA) to the assay plates. The assay plates were then incubated at 37 masculineC for a minimum 48 hr. Three microL of Cell Titer Glo solution was added to the plates and incubated at RT in dark for 30 min. Luminescence was read using ViewLux (Perkin Elmer) with 1 sec exposure slow speed, high gain and 2x binning.
# Potency is read from the fitted curve at half-maximal effect.
row,SMILES,Potency
1,COc1cc(C(=O)OCc2ccc([N+](=O)[O-])cc2)cc(OC)c1OC,inactive
2,CCOc1[nH]n(-c2ccc(Cl)cc2)c(=O)c1C=Nc1ccc(O)cc1,5.17 µM (active)
3,COc1ccc(C(CNC(=O)c2ccc(S(=O)(=O)Nc3ccccc3F)cc2)N(C)C)cc1 (configuration not stated),inactive
4,COc1cccc(OC)c1C(=O)Nc1c(C(=O)N2CCN(c3ccccn3)CC2)oc2ccccc12,25.9 µM (active)
5,CCCC12CN3CC(C)(CN(C1)C3c1ccccc1Cl)C2=O (configuration not stated),inactive
6,COC(=O)c1c(NC(=O)c2ccccc2F)sc2c1C(C(=O)OC)CC2 (configuration not stated),11.6 µM (active)
7,COc1ccc(CNC(=O)C2=Cc3cccc(OC)c3OC2)cc1OC,inactive
8,O=C(c1cccc(Cl)c1)N1CCN(Cc2ccccc2)CC1,inactive
9,CS(=O)(=O)N1CCN(c2ccc(C(=O)NC3C4CC5CC(C4)CC3C5)cc2[N+](=O)[O-])CC1 (configuration not stated),23.1 µM (active)
10,CC(=O)c1ccc(S(=O)(=O)N2CCN(C(=O)/C=C/c3ccc4ccccc4n3)CC2)cc1,inactive
11,O=C(O)c1ccccc1-c1ccccc1C(=O)NCCc1ccccc1,inactive
12,CCOc1ccc(CNC(=O)C2CCCN(S(=O)(=O)N(CC)c3ccc(OCC)cc3)C2)cc1 (configuration not stated),20.6 µM (active)
13,CC(C)CCn1c(=O)c2c(nc3n2CCCN3Cc2ccccc2)n(C)c1=O,20.6 µM (active)
14,CCOC(=O)N1CCc2c(sc3c2c(=O)n(Cc2ccccc2)c(=O)n3CC(=O)Nc2cccc(C)c2)C1,inactive
15,CCOc1cc(C2C(C(=O)c3ccco3)=C(O)C(=O)N2Cc2ccccc2)ccc1O (configuration not stated),inactive
16,CCc1cc2c(NC3CCCC3)ncnc2s1,4.61 µM (active)
17,CC1CCCN(CC(O)COc2ccc3c(c2)OCO3)C1 (configuration not stated),inactive
18,C=CC(COCc1ccccc1)N(Cc1ccccc1)S(=O)(=O)c1ccccc1Br (configuration not stated),16.4 µM (active)
19,O=C(CN1CCOCC1)Nc1c(-c2ccccc2)c2cc(Br)ccc2[nH]c1=O,inactive
20,CC(=O)Nc1ccc(Sc2ccccc2C(=O)N2CCCC2)cn1,inactive
21,CNC(=O)CN1C(=O)c2cccnc2Sc2ccccc21,inactive
22,COc1ccc(C(=O)N2CCCN(C)CC2)c(OC)c1,inactive
23,COC1[C@H](OC(N)=O)C(O)[C@H](Oc2ccc3c(O)c(NC(=O)c4ccc(O)c(CC=C(C)C)c4)c(=O)oc3c2C)OC1(C)C (some centres not stated),inactive
24,CCOC(=O)c1cc2n(c1C)-c1ccccc1C2=O,inactive
25,CCOc1ccc(S(=O)(=O)NCc2ccc3c(c2)OCO3)cc1C,inactive
26,CCSc1nc2sc3c(c2c(=O)n1-c1ccc(C)cc1)CCN(C)C3,7.31 µM (active)

row,SMILES,Potency
1,Cc1cccc(-n2c(Cc3cc(=O)[nH]c(=O)[nH]3)nnc2SCC(=O)Nc2cccc(C(F)(F)F)c2)c1,inactive
2,O=C(O)CSc1nnc(-c2ccc3c(c2)OCO3)n1-c1ccccc1,inactive
3,Cn1c(SCC(=O)NC2CCCCC2)nnc1-c1ccc(N)cc1,inactive
4,O=C(N/N=C/c1cc2c(cc1Br)OCO2)C1COc2ccccc2O1 (configuration not stated),inactive
5,C/C(=C/C(=O)N1CCN(C)CC1)C(=O)O,inactive
6,CCC(CO)Oc1cc(NC(=O)c2ccc(Cl)cc2)c2ncn(C(C)C)c2c1 (configuration not stated),inactive
7,CCCCSc1ncnc2c1sc1nc(N3CCOCC3)c3c(c12)CCCC3,inactive
8,COc1cc(NC(=O)c2cc3ccc4cccnc4c3[nH]2)cc(OC)c1OC,inactive
9,O=C(NC1CCN(C(=S)NCc2ccco2)CC1)c1ccc(F)cc1,inactive
10,CCc1ccccc1N1C(=O)C2C3CC(=O)C(c4ccccc43)C2C1=O (configuration not stated),inactive
11,Cc1c(Cl)cccc1NC(=O)NCc1ccc(C)n1C,inactive
12,CCOc1ccc(-c2nnc(-c3ccco3)o2)cc1,inactive
13,Cc1ccc2nc(SC(C)C(=O)NCc3ccco3)[nH]c2c1 (configuration not stated),inactive
14,O=c1c2ccccc2cnn1Cc1n[nH]c(=S)n1-c1ccccc1F,inactive
15,COc1ccc(CN2C3CCCC2CC(NC(=O)c2cccc(F)c2)C3)cc1 (configuration not stated),inactive
16,COC(=O)CSc1nnc(NC(=O)CCc2ccccc2)s1,inactive
17,COc1ccc(S(=O)(=O)Nc2ccccc2C(=O)N2CCCC2)cc1C,inactive
18,COc1cccc2[nH]c(C(=O)NCCc3ccccc3)cc12,inactive
19,O=S(=O)(c1cccc(-c2cn3ccccc3n2)c1)N1CCCC1,inactive
20,CN(CCc1ccccn1)C(=O)CCC1CCCN(Cc2ccccc2OC(F)F)C1 (configuration not stated),inactive
21,CCOc1ccc(N(CC)S(=O)(=O)N2CCCC(C(=O)NCc3ccc(SC)cc3)C2)cc1 (configuration not stated),20.6 µM (active)
22,CCOC(=O)c1cc2ccccc2nc1C,inactive
23,CCCC(=O)C1CCN(Cc2ccccc2)CC1,inactive
24,Cc1ccc(OCC(=O)Nc2nnc(-c3ccco3)s2)cc1,inactive
25,Cc1ccc(S(=O)(=O)N2CC(=O)Nc3ccccc32)cc1C,inactive
26,O=C(CN1C(=O)c2ccccc2S1(=O)=O)NC1CCCCC1,inactive
